Among the data in PubChem BioAssay AID488969 (Vanderbilt High Throughput Screening Facility, 2010) are z-score values, retold here.

Over roughly 110,000 compounds, “z-score” has its median near -0.1; the highest 2% begin near 2. The sample holds the highest values, similar compounds and a random draw of the others, so the mix is not that of the screen. Active and inactive are the calls of the source.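 Rule for the calls: active = z-score in the third read window above 3 or below -3; inactive = the rest.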

Metabotropic glutamate receptor 8 (Rattus norvegicus), sequence (P70579 whole entry, looked up): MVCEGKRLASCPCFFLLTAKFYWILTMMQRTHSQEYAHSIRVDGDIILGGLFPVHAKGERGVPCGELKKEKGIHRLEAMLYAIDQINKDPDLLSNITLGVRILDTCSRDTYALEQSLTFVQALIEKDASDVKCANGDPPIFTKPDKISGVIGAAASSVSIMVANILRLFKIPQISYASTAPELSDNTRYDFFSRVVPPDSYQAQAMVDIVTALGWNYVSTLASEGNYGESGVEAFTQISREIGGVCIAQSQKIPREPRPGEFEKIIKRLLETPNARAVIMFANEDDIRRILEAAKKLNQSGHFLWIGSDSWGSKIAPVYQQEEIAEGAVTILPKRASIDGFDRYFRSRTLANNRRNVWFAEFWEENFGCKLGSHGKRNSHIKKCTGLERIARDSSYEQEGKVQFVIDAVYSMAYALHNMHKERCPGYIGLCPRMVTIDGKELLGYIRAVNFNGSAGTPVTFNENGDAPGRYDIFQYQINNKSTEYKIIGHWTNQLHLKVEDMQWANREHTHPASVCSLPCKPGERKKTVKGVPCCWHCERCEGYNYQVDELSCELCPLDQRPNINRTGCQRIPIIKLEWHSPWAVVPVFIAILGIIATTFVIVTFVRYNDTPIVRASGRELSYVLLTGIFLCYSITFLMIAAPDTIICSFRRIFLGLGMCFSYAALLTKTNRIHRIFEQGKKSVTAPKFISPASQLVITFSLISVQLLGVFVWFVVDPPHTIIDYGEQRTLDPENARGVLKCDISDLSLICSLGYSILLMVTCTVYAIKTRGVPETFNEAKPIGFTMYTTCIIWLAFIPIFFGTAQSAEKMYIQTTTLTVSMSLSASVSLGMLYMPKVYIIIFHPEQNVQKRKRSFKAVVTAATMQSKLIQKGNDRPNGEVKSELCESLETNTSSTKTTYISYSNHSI

This experiment addresses Metabotropic glutamate receptor 8 (Rattus norvegicus) (UniProt P70579). The experiment in a line: mGluR8 Gi/Go-coupled signaling modulation – cell-based, rat, thallium flux, HTS, primary screen (AID 488969). Particulars: HEK293 rat mGluR8, GIRK (G protein-gated inwardly rectifying potassium channel) thallium flux, FluoZin2; at 10 µM; stronger effect = higher value; submaximal glutamate (EC20) added with thallium.
The compound `CCOCCCNc1nc2ccccc2[nH]1` yielded a z-score of -0.0367.

`COCc1cc(C)nc2sc(C(=O)N3CCCCC3)c(N)c12` displayed a z-score of 0.33. In the case of `O=C(COc1ccccc1)Nc1nnc(-c2ccccc2)o1` it was -0.421. In the case of `O=c1c(C(c2ccccc2)c2c(O)sc3ccccc3c2=O)c(O)sc2ccccc12`, the z-score was 7.03 (active). The same measure for `CC(=O)c1cc(OC(=O)N2CCOCC2)ccc1OC(=O)N1CCOCC1`: -0.376; for `O=C(NNC(=O)c1cccnc1SCc1cccc([N+](=O)[O-])c1)c1ccc(F)cc1`: 0.33. In the case of `CC1(C)CNC(=O)C=C(c2ccccc2)C1` it was -0.176. The same measure for `O=C(Nc1nc(-c2cc3ccccc3oc2=O)cs1)c1ccc(Br)o1`: 13.7 (active).

Regarding `CCOC(=O)c1c(CNCCN(CC)CC)n(C)c2cc(Br)c(OC)cc12`, the z-score was 3.02 (active).

For the compound `CCNC(=S)N/N=C(\C)c1ccc(Cl)s1`, the z-score was 4.7 (active). In the case of `O=C(CSc1cnc2ccccc2n1)NC1CCCC1`, the z-score stood at -0.494.

For the compound `Cc1cc(-c2n[nH]c(=S)n2/N=C/c2cccc([N+](=O)[O-])c2)n[nH]1`, the z-score is -0.221. In the case of `CC(=O)CCc1oc2ccc(NC(C)=O)cc2c1-c1ccc(C)o1` it was -0.484.

As to `O=C(NCc1cccs1)c1cc2c(s1)-c1ccccc1OC2`, the z-score was -0.399. Compound `CCCCOc1ccc(-c2nc(/C=N/c3nccs3)c(O)o2)cc1` registered a z-score of 2.84.

`CCOc1ccc(C(C)=O)cc1N1C(=O)C2C3C=CC(C3)C2C1=O` (stereo unspecified): the z-score was -0.533. Take `Cc1ccc(S(=O)(=O)NCC(C)NS(=O)(=O)c2ccc(C)cc2)cc1` (stereo unspecified): the z-score was found to be 2.8. The same measure for `CN(Cc1cccs1)C(=O)CCc1ccc(S(=O)(=O)N2CCOCC2)cc1`: 0.00198; for `Cc1cc(C)nc(SCC(=O)NCc2ccco2)n1`: 0.232; for `Cc1ccc(/C=N/n2nnnc2N)cc1[N+](=O)[O-]`: 0.159. In the case of `O=C(CNc1ccccc1)N/N=C/c1ccc([N+](=O)[O-])o1` it was -0.389.

As to `CC1CCCN(CC(O)COc2ccc(Cl)cc2)C1` (stereo unspecified), the z-score is 0.149. In the case of `Cc1ccc(S(=O)(=O)N(C)CC(=O)O/N=C(\N)c2ccc([N+](=O)[O-])cc2)cc1` it was -0.621; in that of `O=C(Nc1nc(=O)c2ccccc2s1)c1ccccc1`, 14.9 (active); in that of `Cc1ccc2oc(-c3cccc(NC(=O)Cc4cccs4)c3)nc2c1`, 0.0421. The same measure for `Cc1c(NC(=O)C2C3C=CC(C3)C2C(=O)O)c(=O)n(-c2ccccc2)n1C` (stereo unspecified): 0.15; for `CC(C)(C)C(=O)Nc1ccccc1C(=O)OCC(=O)c1ccc2c(c1)OCCO2`: -0.731; for `O=C(CSc1nnc(CNC(=O)c2ccco2)o1)c1ccccc1`: 0.135.

As for `O=C(Nc1cccc(-c2nnc(-c3ccccc3)o2)c1)C1CCCCC1`, the z-score was -0.0325.

On to `CC1CCN(C(=O)Cn2c(=O)n(Cc3ccc4c(c3)OCO4)c(=O)c3ccccc32)CC1`, for which the z-score is -1.65. In the case of `O=C(Nc1ccccc1)N1CCCc2ccccc21` it was -0.0768. The same measure for `CCN(CC)CCn1c(=S)[nH]c2ccc(Cl)cc2c1=O`: 1.01. The same measure for `CC1CCN(CCCCOc2ccc(C(=O)c3ccccc3)cc2)CC1`: 2.47; for `Cc1ccc(C2(C)NC(=O)N(CC(=O)Nc3c(C)n(C)n(-c4ccccc4)c3=O)C2=O)cc1` (stereo unspecified): -0.208; for `O=C(NC(=S)Nc1ccccc1N1CCOCC1)c1ccco1`: 9.71 (active). For `CCCCOc1ccc(/C=N/NC(=S)Nc2cc(C)ccc2C)cc1`, the z-score was determined as 1.19. Take `Cc1cc(C)n(C(=O)CNC(=O)C(c2ccccc2)c2ccccc2)n1`: the z-score is -0.473.

With `Cc1ccc(NC(=O)N2CCCN(Cc3ccc(F)cc3)C2)cc1C`, the z-score is -0.435. In the case of `CC(C)(C)C1CCC(OCC(O)CN2CCN(c3ccccc3)CC2)CC1` (stereo unspecified) it was -0.235; in that of `CN1CCC(=NNC(=O)C(=O)NC2CCCC2)CC1`, -0.0552; in that of `CN(CCC#N)C(=O)Cn1nc(Cc2ccncc2)c2ccccc2c1=O`, 1.89. In the case of `Cc1ccc(S(=O)(=O)N2C(=O)C(c3ccccc3)SC2=Nc2ccccc2)cc1` (stereo unspecified) it was 0.00767; in that of `CC1Cc2ccccc2N1C(=O)Cc1cccs1` (stereo unspecified), -0.395; in that of `Cc1nn(C(C)C(=O)N2CCCCC2)c(=O)c2c1sc1ccccc12` (stereo unspecified), -0.115. As to `Cc1cccc(Nc2nnc(SCC3CCCCO3)s2)c1C` (stereo unspecified), the z-score was -0.0272.

For `CCOC(=O)COc1ccc(S(=O)(=O)Nc2cccc(SC)c2)cc1`, the z-score is -0.28. In the case of `CC1CCN(c2cc(N3CCOCC3)c([N+](=O)[O-])cc2F)CC1` it was 2.53; in that of `Cc1ccc(C(=O)NC(=S)Nc2ccccc2N2CCCC2)cc1[N+](=O)[O-]`, 0.134; in that of `CCOC(=O)N1CCN(c2cc3[nH]c(=S)[nH]c3cc2F)CC1`, -0.482. The same measure for `C/C(=N\OCC(=O)Nc1ccc(F)c(F)c1F)c1cc2ccccc2o1`: -1.92.

For `S=C1NC(c2ccccc2)=NCN1c1ccc(Cl)cc1`, the z-score is 3.19 (active). In the case of `CCn1c(SCc2nc(-c3ccc(OC)c(OC)c3)no2)nnc1-c1cccs1` it was -1.5.

For the compound `CCn1c(SCC(=O)Nc2cccc(C(C)=O)c2)nnc1C(C)C`, the z-score was found to be 2.28.

In the case of `O=c1c2c3c(sc2nc2n1CCCC2)CCCCC3`, the z-score came out at -0.277. The same measure for `CCCS(=O)(=O)NCc1cn2c(C)csc2n1`: 2.02; for `COc1cc(C(C)=O)ccc1COc1ccc(C(=O)OCC(=O)NC(C)(C)C)cc1OC`: -0.573; for `COC(=O)Nc1nnc(Cc2ccccc2)s1`: -0.412.

As to `COc1cccc(/C=N/NC(=O)CCn2nnc3ccccc32)c1`, the z-score came out at 2.1.

With `Cc1cc(C)nc(N2CCCC(C(=O)NCCc3ccccc3F)C2)n1` (stereo unspecified), the z-score is -0.306. The same measure for `Cc1ccc(NC(=O)CN2C(=O)N/C(=C/c3ccc(C)s3)C2=O)cc1`: 0.22; for `CC(C)(C)NC(=O)C(=O)NNC(=O)COc1ccc(Br)cc1`: 1.89.

In the case of `COc1ccc(S(=O)(=O)n2ccc(C)n2)cc1C`, the z-score was -0.988. In the case of `CCCC1CC(CSC(=N)N)OC1=O` (stereo unspecified) it was -0.478; in that of `O=C1c2ccccc2NC(c2ccc(-c3ccc(Br)cc3)o2)N1O` (stereo unspecified), 3.36 (active); in that of `Fc1ccccc1NC(=S)NNc1ncc(C(F)(F)F)cc1Cl`, 1.37. The same measure for `CC1(C)CC(=O)C2=C(C1)Nc1ccccc1NC2c1nc2ccccc2[nH]1` (stereo unspecified): -0.113; for `O=C1CC(c2ccc(S(=O)(=O)NCCOc3ccccc3)cc2)CN1` (stereo unspecified): 0.129; for `Cc1ccc2c(Cl)cc(Cl)c(OCC(=O)Nc3ccc(C)c(S(=O)(=O)N(C)C)c3)c2n1`: 2.31. Consider `COc1ccc(C(=O)NC(=S)N(Cc2ccccc2)Cc2ccccc2)cc1`, for which the z-score is 16.8 (active). In the case of `CC(=O)N1c2c(ccc3ccccc23)C(C)CC12CCCCC2` (stereo unspecified) it was -0.635. In the case of `CCC/C(=N\NC(=O)c1ccccc1C)c1ccccc1` it was -0.166; in that of `COc1ccc2cc(C(=O)Nc3ccccc3)sc(=O)c2c1OC`, 4.25 (active).

`c1ccc(CCNc2nc(-c3cccnc3)cs2)cc1` displayed a z-score of -0.023. In the case of `O=C(CCC(=O)c1cccs1)Nc1ccc(F)c(F)c1F` it was 0.32; in that of `O=C(O)c1cc([N+](=O)[O-])ccc1N1CCCCC1`, -0.123; in that of `CSC1=N/C(=C\c2ccc(F)cc2)C(=O)S1`, -0.817.

`O=C(Oc1c(Cl)cc(Cl)c2cccnc12)c1cccs1`: the z-score is 2.7.

The compound `Nc1[nH]ncc1N=Nc1ccc(Cl)cc1` yielded a z-score of -0.104. As for `CCNC(=S)Nc1nc2c(cc1C(=O)OCC)CCCC2`, the z-score was 8.73 (active). Take `C=CCOC(=O)C1=C(C)NC(SCC)=C(C#N)C1c1ccc(Cl)cc1` (stereo unspecified): the z-score is 0.285. The same measure for `COC(=O)C1CCN(S(C)(=O)=O)CC1`: -0.211. The same measure for `COc1nc(N/N=C/c2ccc(-c3ccccc3[N+](=O)[O-])o2)nc(N2CCOCC2)n1`: -0.309; for `Cc1cccc(/C=c2\s/c(=C\C(=O)C(C)(C)C)[nH]c2=O)c1`: 9.35 (active); for `OCc1ccc(O)c2ncccc12`: 0.138.

Turning to `CCOC(=O)C1=C(C)N=C2SC(C)C(=O)N2C1c1ccc(OCC)c(OCC)c1` (stereo unspecified), the z-score was 0.125. In the case of `CCc1nc(SCC(=O)Nc2c(C)nn(C)c2C)c2cnn(-c3ccccc3)c2n1` it was -0.873. In the case of `Cc1ccc(/C=C2/CCc3c([nH]c4ccccc34)C2=O)cc1` it was 0.107. Turning to `COc1cc(/C=N\NC(=O)c2ccc(=O)[nH]n2)cc(OC)c1OC`, the z-score was 0.00269. The same measure for `Cn1c(N)c(C(=O)c2ccccc2)c(=O)n(C)c1=O`: -0.397. The same measure for `CCn1cnc2cc(NCc3nc4ccccc4n3Cc3ccccc3)ccc21`: -0.34. The same measure for `COc1cc(CN2CCCC(C)C2)cc([N+](=O)[O-])c1O` (stereo unspecified): -0.494; for `Cc1nn(CCC#N)c(NC(=O)c2ccc(Cl)cc2Cl)c1P(=O)(Nc1ccc([N+](=O)[O-])cc1)N1CCOCC1` (stereo unspecified): -0.0204.

The compound `Cc1ccc(Oc2cc([N+](=O)[O-])cc3c2C(=O)Nc2ccccc2O3)cc1` registered a z-score of -0.0885. The same measure for `O=C(NC1CCCC1)c1cccc(NC(=O)c2ccco2)c1`: 0.253; for `COc1ccc(-c2nnc(SCC(=O)N3CCCc4ccccc43)o2)cc1OC`: 0.39; for `CCN(CC)CCCNC(=O)c1cc(-c2cccc(Cl)c2)on1`: 2.64. In the case of `COc1ccc(S(=O)(=O)CCc2nnc(NC(=O)c3cccs3)s2)cc1` it was -0.075; in that of `CCN1CCN(C(=O)c2ccc(Sc3ccccc3Cl)c([N+](=O)[O-])c2)CC1`, 0.195. In the case of `O=C(CC1NCCNC1=O)OCc1ccccc1` (stereo unspecified) it was 0.419; in that of `O=C(NCc1cccs1)c1cnn2cccnc12`, 0.267; in that of `COc1cccc(NC(=O)C(Sc2nnc3ccccn23)c2ccccc2)c1` (stereo unspecified), -0.184.

`O=C(NCC(c1cccs1)N1CCOCC1)c1ccccc1NS(=O)(=O)c1ccc(Cl)c([N+](=O)[O-])c1` (stereo unspecified) displayed a z-score of -0.572. As for `COC(=O)c1sc(NC(=O)COc2cccc(C)c2)nc1C`, the z-score was -0.0129. In the case of `CC1CCN(CCCn2c(=S)[nH]c3ccccc3c2=O)CC1` it was 0.0115.

For the compound `Cc1c(CN(C)CCc2ccccc2)c(=O)n(-c2ccccc2)n1C`, the z-score is -0.04. The same measure for `COc1ccccc1N1CCN(CC(=O)Nc2cc(F)ccc2C)CC1`: 0.0403. Turning to `CC(C)Cn1c(N)c(C(=O)CSc2ccccc2)c(=O)n(C)c1=O`, the z-score is -0.216. The same measure for `O=C(CCN1C(=O)c2ccccc2S1(=O)=O)N1CCN(c2ccccc2)CC1`: -0.363; for `COc1cccc(CNC(=O)C2CCN(Cc3cnn(-c4ccccc4)c3-n3cccc3)CC2)c1`: 2.66; for `O=C(Nc1nc(=S)ss1)c1c(F)cccc1F`: -0.588. The same measure for `FC(F)Oc1ccccc1NC(=S)NCc1ccco1`: 0.0626; for `Cc1ccc(-n2nnnc2SCC(=O)NCCC2=CCCCC2)c(C)c1`: 0.08. For the compound `CCCCCCCCCn1c2c(c(=N)c3c1CCC3)CCC2`, the z-score was 4.64 (active). In the case of `O=C(O)c1ccc(F)c(S(=O)(=O)Nc2ccccc2Cl)c1` it was -0.11; in that of `O=C(N/N=C\c1ccc(Sc2ccccn2)o1)c1cccc(F)c1`, -0.471; in that of `COC(=O)Cn1c(=NC(=O)c2ccc(OC)c(OC)c2)sc2cc(OC)ccc21`, -0.167.
